Dicer processing: human Dicer pre-microRNA cleavage inhibition | 47,000 tested, 6% active | Q9UPY3 | cat-ELCCA pre-miR-21 Dicer processing, chemiluminescence; hits give high values | AID 1347074 | z-score at 25 µM; in the data active means z-score above about 3, passing the limit was not always enough;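 further: higher signal means more uncleaved substrate so more Dicer inhibition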
Each line names hits and unclear results; the compound was inactive in the other large screens. This excerpt belongs to a sample that is enriched for hits.

Cc1ccc2c(c1C)NC(=O)CC(c1ccccc1O)=N2	none
CCOC(=O)c1oc2cc(O)ccc2c(=O)c1-c1ccc2c(c1)OCCO2	none
O=C1CS(=O)(=O)CC(=O)N1c1ccc(F)cc1F	none
Cc1ccc(N(CC(O)CN(C)C)S(=O)(=O)c2ccc(C)cc2)cc1 (stereo unspecified)	none
CCCCc1cc(C)c2nc(-c3ccc(OC)c(OC)c3)cc(C(=O)O)c2c1	none
O=C(NCc1cccnc1)c1nn2c(c1Cl)NC(c1ccccc1)CC2C(F)(F)F (stereo unspecified)	none
COC(=O)C1=C(N)Oc2c(Br)cc(Br)cc2C1C(C#N)C(=O)OC (stereo unspecified)	none
Cc1ccc(F)cc1NC(=O)Nc1cc(C(C)(C)C)nn1C	Dicer processing 4
O=C1CC(c2cccc(Br)c2)Nc2ccc3ccccc3c21 (stereo unspecified)	Dicer processing 3.4
Cc1ccc(S(=O)(=O)n2c(=O)sc3ccccc32)cc1	none
CN(C)c1ccc(-c2nc3n(n2)C(c2ccc(F)cc2)C2=C(CC(C)(C)CC2=O)N3)cc1 (stereo unspecified)	Dicer processing 4.63
O=C(Nc1nc2ccccc2n1CCN1CCCCC1)C1CCCCC1	none
O=C(O)CSc1n[nH]c(-c2ccc(Cl)cc2)n1	none
COc1ccc(O)c(C2=NN3C(C2)c2cccc(OC)c2OC3c2cccc(OC)c2OC)c1 (stereo unspecified)	none
CC1=C(C(=O)OCCOc2ccccc2)C(c2cccnc2)C2=C(CC(C)(C)CC2=O)N1 (stereo unspecified)	Dicer processing 3.46
CC(C)(CCNC(=O)Cc1ccsc1)C(=O)N/N=C/c1ccccc1	none
O=C(CSc1nc2ccccc2nc1N1CCCC1)NCC1CCCO1 (stereo unspecified)	none
C=CCn1c2ccccc2c2nnc(SCC(=O)c3ccccc3)nc21	none
Cc1cccc(-c2noc(-c3cc(C)cc(C)c3)n2)c1	none
Clc1cc(Cl)cc(-c2nnc(N3CCCC3)o2)c1	none
CC1=C(C)CC2C(=O)N(c3ccc(N(C)C)cc3)C(=O)C2C1 (stereo unspecified)	none
c1ccc(-c2ccc(-c3nc(-c4ccc5c(c4)OCCCO5)cs3)s2)nc1	none
Cc1ccc(N2C(=O)C3ON(c4ccccc4)C(c4cccnc4)C3C2=O)cc1 (stereo unspecified)	none
Cc1cc(C)cc(Oc2coc3cc(OC(C)C(=O)OCC(C)C)ccc3c2=O)c1 (stereo unspecified)	Dicer processing 3.61
Cc1ccc(N2C(=O)C3C4c5ccccc5C(C(=O)O)(c5ccccc54)C3C2=O)cc1 (stereo unspecified)	none
CCOC(=O)c1c(CS(=O)Cc2ccc(Cl)cc2)oc2c(F)c(F)c(F)c(F)c12 (stereo unspecified)	none
COc1ccc(Br)c(OC)c1C(=O)NC(=O)Nc1c(F)cccc1F	none
Cc1cc(O/C=C/C(=O)c2ccc(Br)cc2)ccc1Cl	none
CCc1ccc2nc(Nc3nc(CSc4nnc(C)s4)cc(=O)[nH]3)nc(C)c2c1	Dicer processing 3.07
Cc1ccc(S(=O)(=O)Oc2ccc(Oc3ccccc3)cc2)cc1	none
CCN(CC)c1ncnc2sccc12	none
O=C(Nc1ccc(Oc2ccc(NC(=O)c3ccccc3Cl)cc2)cc1)c1ccccc1Cl	none
O=C(O)COCC(=O)Nc1ccccn1	none
O=c1oc(-c2ccc(Cl)cc2Cl)nc2ccc([N+](=O)[O-])cc12	none
CN(C)CCCN1C(=O)C(=O)/C(=C(\O)c2ccc(F)cc2)C12C(=O)N(C)c1ccccc12 (stereo unspecified)	none
C/C(=C\c1ccc(N)cc1)c1nc2ccccc2[nH]1	Dicer processing 3
Cc1cc2n(n1)C(/C=C\c1ccccc1)Nc1c(C)cccc1-2 (stereo unspecified)	Dicer processing 6
Cc1nn(-c2ccccc2)c2c1C1=C(C(=O)CC(C)(C)C1)C(c1ccc(N(C)C)cc1)N2 (stereo unspecified)	Dicer processing 3.4
CCCSc1ncccc1C(=O)Nc1c(C)noc1C	none
CSc1nc(C)c2cc(C)oc2n1	Dicer processing 4.3
Cc1cc(C)c(Nc2n[nH]c(=S)s2)c(C)c1	none
O=C(Oc1cccc2cccnc12)c1ccc(Br)cc1	Dicer processing 4.6
CCCOC(=O)C(CC)Oc1ccc2c(=O)c(Oc3ccccc3Br)coc2c1 (stereo unspecified)	none
C=CCNc1nc2c(c(=O)[nH]c(=O)n2C)n1CC(O)CO (stereo unspecified)	none
O=c1[nH]cnc2c1cnn2-c1ccc(F)cc1	none
O=C(CSC1=NCCCCC1)c1ccccc1	none
CN(NC1OC(=O)c2ccccc21)c1ccc([N+](=O)[O-])cn1 (stereo unspecified)	none
CN(C)/C=C/C(=O)c1ccc(Cl)c(Cl)c1	Dicer processing 4.9
O=S(=O)(Cc1ccccc1)c1ccc(Cl)cc1	none
O=C(CC1(O)C(=O)Nc2ccccc21)c1ccco1 (stereo unspecified)	none
Fc1c(F)c(Oc2ccccc2)c(F)c(F)c1Oc1ccccc1	none
CN(C)/C=C/C(=O)c1ccc(C#Cc2ccccc2)cc1	none
O=C1CCCC(=O)C1C(c1ccc(-c2cc(C(F)(F)F)ccc2Cl)o1)C1C(=O)CCCC1=O	none
CS(=O)CC(O)(c1ccc(Cl)cc1)c1ccc(Cl)cc1 (stereo unspecified)	none
Cc1oc2cc(O)ccc2c(=O)c1-c1ccc2c(c1)OCCO2	Dicer processing 5.5
O=C(NC(=O)c1ccccc1Cl)c1ccccc1O	none
COc1cccc(NC(=S)NC(C)(C)CCO)c1	none
CCC(=O)Nc1nc(NC(=O)CC)nc(-c2ccccc2C)n1	none
CC1CCN(Cc2c(O)ccc3c2oc(=O)c2ccccc23)CC1	Dicer processing 3.46
O=C(NC(=S)NCC1CC1)c1ccccc1	none
CC(C)(C)CNC(=O)NC(=O)c1ccc(F)c(Cl)c1	none
COc1ccc(O)c(C2=NN3C(C2)c2ccccc2OC3c2cccc(F)c2)c1 (stereo unspecified)	Dicer processing 5.2
OC(CN1CCC(O)(c2ccc(Cl)cc2)CC1)C(F)(F)F (stereo unspecified)	none
CCCc1n(CC(O)COc2ccc(F)cc2)c2ccccc2[n+]1C (stereo unspecified)	Dicer processing 3.7
O=c1cc(C(F)(F)F)[nH]c2cc(C(F)(F)F)ccc12	none
Cc1ccc(C(=O)N(c2ccccc2)C(C)C2CC2)cc1 (stereo unspecified)	none

From PubChem BioAssay
